outcome, Potency and max response data for 33 compounds are collected here from PubChem BioAssay (NCATS).

Results filed as inconclusive are left out. Where a call stands in place of a potency, no number is given. A structure can be active in one record and inactive in another. The source made the active and inactive calls. Unless noted, calls come from the whole dose curve; as a rule, active = well fitted curve in the direction sought with a large enough effect; inconclusive = small, poorly fitted or top-dose-only effect, or another doubt; inactive = no such curve, though single readings can be large; an effect the other way counts as inactive or inconclusive.

Assay [1] deals with Calcium and integrin-binding protein 1 (Homo sapiens) (UniProt Q99828). Description: Validation qHTS for Identification of Calcium Integrin Binding protein 1 (CIB1) Competitor (AID 1508618). In outline:
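Fluorescence polarization with 1 uM CIB1-GST and 100 nM FITC-alphaIIb peptide in HEPES pH 7.4, NaCl, 5 mM CaCl2, Tween20. Compounds at up to 114 uM final, preincubated with protein 15 min; read after 15 min more at RT.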

A short description of assay [2]: Counterscreen qHTS for small molecule stabilizers of the endoplasmic reticulum resident proteome: GLuc-NoTag assay (AID 1508627). Note: potency is the fitted concentration of half-maximal effect. The method in brief: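 SH-SY5Y cells stably expressing constitutively secreted GLuc (no SERCaMP tag) were pre-incubated 5 h, treated with compound for 19 h, then 100 nM thapsigargin for 4 h at 37C; medium GLuc read by coelenterazine luminescence.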
(In general: A counterscreen serves to expose hits that act by an unwanted route or on another target.)

The target of another assay is Papain (Carica papaya) (UniProt P00784). Put plainly: Primary qHTS assay for inhibitors of the protease papain (AID 1645873).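 Note: papain turnover of Z-FR-AMC read as the AMC fluorescence gain over 10 min.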 Note: potency is the fitted concentration of half-maximal effect. In general terms: qHTS replaces the single test concentration by a dilution series.
Assay [3] has as its target Calcium and integrin-binding protein 1 (Homo sapiens) (UniProt Q99828). Put plainly: Primary qHTS for Identification of Calcium Integrin Binding Protein 1 (CIB1) Competitor (AID 1508620).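 Note: GST tagged CIB1 binding a fluorescein labelled alphaIIb integrin peptide tracer; top concentration of the series differs between compounds.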 In outline:
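Fluorescence polarization competition: CIB1-GST (1 uM final) preincubated with compound 15 min at room temperature, then FITC-labeled alphaIIb peptide (100 nM final) added for another 15 min. Polarization read at Ex 480/Em 540.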

Assay [4] deals with Cytochrome P450 2D6 (Homo sapiens) (UniProt P10635). Put plainly: Cytochrome P450 family 2 subfamily D member 6 (CYP2D6) small molecule antagonists: luciferase biochemical (cell-free) qHTS assay (AID 1645840; active = well fitted curve in the direction sought with a large enough effect in the repeat runs; an effect the other way counts as inactive or inconclusive; note: nearly all actives have a fitted effect of over 55% in size; note: potency is the fitted concentration of half-maximal effect). In outline: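 P450-Glo luminescent screen: recombinant CYP2D6 enzyme–proluciferin substrate mix preincubated with compound 10 min at room temperature, then NADPH regeneration added for 1 h at room temperature. Detection reagent added for 20 min; luciferin light read as relative luminescence units.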

Assay [5] concerns the target Cytochrome P450 2C9 (Homo sapiens) (UniProt P11712). Description: Cytochrome P450 family 2 subfamily C member 9 (CYP2C9) small molecule antagonists: luciferase biochemical (cell-free) qHTS assay (AID 1645842; active = well fitted curve in the direction sought with a large enough effect in the repeat runs; an effect the other way counts as inactive or inconclusive; note: nearly all actives have a fitted effect of over 55% in size; note: potency is the fitted concentration of half-maximal effect). In outline: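 Luminescence, after 20 min with luciferin detection reagent, reflected CYP2C9 turnover during a 1 h NADPH-driven reaction at 37C. Enzyme-substrate mix contained 0.4% bovine serum albumin and was preincubated with compound 10 min at room temperature.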

Assay [6] is described as follows: Primary qHTS for small molecule stabilizers of the endoplasmic reticulum resident proteome: Secreted ER Calcium Modulated Protein (SERCaMP) assay (AID 1508630). Note: potency is the fitted concentration of half-maximal effect. The method in brief: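 GLuc-SERCaMP-expressing SH-SY5Y cells, pretreated 16 h with compound, are challenged with thapsigargin to empty ER calcium stores; after 4 h, coelenterazine is added directly to the medium and luminescence is imaged.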

Assay [7] in a line: A High-Content qHTS Against Drug Library for the Identification of Small Molecules that Inhibit DYT1 Early Onset Primary Dystonia-Associated Cell Pathology (AID 1645839; calls by dose curve; note: series mostly up to about 46 µM). The method in brief:
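Readout: %pathology, the punctate EGFP-TorsinA distribution from imaging, as the primary channel and cell count as the toxicity counterscreen. HEK293 Flp-In cells expressing delE TorsinA were induced with tetracycline and treated with compound for 48 h.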

Assay [8] is described as follows: Cell Viability qHTS for small molecule stabilizers of the endoplasmic reticulum resident proteome (AID 1508629).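 Note: human SH-SY5Y neuroblastoma cells carrying the GLuc-SERCaMP reporter; compound exposure about 46 h in total before the viability read.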 The following applies: cell viability counter-screen, 100 nM thapsigargin for final 4 h.
For assay [9], the target named is Cytochrome P450 3A4 (Homo sapiens) (UniProt P08684). Description: Cytochrome P450 family 3 subfamily A member 4 (CYP3A4) small molecule antagonists: luciferase qHTS assay (AID 1645841; active = well fitted curve in the direction sought with a large enough effect in the repeat runs; an effect the other way counts as inactive or inconclusive; note: nearly all actives have a fitted effect of over 45% in size). In outline: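 P450-Glo CYP3A4 enzyme with proluciferin substrate was preincubated with DMSO-dissolved compounds for 10 min at room temperature. NADPH regeneration solution started a 1 h reaction. Detection reagent stopped it, and luminescence was read after 20 min.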
Chain of Cytochrome P450 3A4 (Homo sapiens) (P08684 whole entry, looked up): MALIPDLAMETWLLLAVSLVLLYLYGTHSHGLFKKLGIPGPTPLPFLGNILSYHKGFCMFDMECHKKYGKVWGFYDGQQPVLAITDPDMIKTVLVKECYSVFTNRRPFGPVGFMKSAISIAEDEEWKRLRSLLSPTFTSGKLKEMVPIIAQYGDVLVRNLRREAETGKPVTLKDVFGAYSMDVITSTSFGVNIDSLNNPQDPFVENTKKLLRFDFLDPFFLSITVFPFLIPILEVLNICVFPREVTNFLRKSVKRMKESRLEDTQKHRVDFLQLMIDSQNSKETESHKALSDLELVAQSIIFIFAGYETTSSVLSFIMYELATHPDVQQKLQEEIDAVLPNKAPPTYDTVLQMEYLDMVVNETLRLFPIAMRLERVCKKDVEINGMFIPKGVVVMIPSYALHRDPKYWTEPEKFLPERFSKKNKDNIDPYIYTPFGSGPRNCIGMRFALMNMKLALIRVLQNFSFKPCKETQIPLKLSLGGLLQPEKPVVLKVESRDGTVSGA

Chain of Cytochrome P450 2D6 (Homo sapiens) (P10635 whole entry, looked up): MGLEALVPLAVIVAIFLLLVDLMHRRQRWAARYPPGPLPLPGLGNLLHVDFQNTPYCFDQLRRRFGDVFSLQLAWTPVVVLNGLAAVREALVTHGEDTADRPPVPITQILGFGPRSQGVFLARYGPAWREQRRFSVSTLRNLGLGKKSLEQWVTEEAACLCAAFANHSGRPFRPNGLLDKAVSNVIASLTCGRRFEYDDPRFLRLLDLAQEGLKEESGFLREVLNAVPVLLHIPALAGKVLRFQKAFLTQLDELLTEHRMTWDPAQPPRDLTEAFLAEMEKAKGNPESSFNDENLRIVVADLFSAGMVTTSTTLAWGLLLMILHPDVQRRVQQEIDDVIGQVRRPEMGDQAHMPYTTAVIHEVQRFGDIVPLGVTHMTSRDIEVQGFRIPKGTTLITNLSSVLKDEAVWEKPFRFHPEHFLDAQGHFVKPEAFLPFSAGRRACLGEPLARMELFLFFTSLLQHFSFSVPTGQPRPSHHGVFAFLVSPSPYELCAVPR
Chain of Papain (Carica papaya) (P00784 whole entry, looked up): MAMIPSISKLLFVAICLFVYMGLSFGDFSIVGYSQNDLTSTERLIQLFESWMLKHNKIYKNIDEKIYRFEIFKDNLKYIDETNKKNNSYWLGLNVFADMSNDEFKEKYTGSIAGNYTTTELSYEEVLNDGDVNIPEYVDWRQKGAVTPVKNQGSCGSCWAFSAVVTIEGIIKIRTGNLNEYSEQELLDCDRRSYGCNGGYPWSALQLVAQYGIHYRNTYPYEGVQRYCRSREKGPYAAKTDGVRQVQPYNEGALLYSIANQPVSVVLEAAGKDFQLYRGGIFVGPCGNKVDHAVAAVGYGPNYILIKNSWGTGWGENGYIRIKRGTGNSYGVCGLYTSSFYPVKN
Chain of Cytochrome P450 2C9 (Homo sapiens) (P11712 whole entry, looked up): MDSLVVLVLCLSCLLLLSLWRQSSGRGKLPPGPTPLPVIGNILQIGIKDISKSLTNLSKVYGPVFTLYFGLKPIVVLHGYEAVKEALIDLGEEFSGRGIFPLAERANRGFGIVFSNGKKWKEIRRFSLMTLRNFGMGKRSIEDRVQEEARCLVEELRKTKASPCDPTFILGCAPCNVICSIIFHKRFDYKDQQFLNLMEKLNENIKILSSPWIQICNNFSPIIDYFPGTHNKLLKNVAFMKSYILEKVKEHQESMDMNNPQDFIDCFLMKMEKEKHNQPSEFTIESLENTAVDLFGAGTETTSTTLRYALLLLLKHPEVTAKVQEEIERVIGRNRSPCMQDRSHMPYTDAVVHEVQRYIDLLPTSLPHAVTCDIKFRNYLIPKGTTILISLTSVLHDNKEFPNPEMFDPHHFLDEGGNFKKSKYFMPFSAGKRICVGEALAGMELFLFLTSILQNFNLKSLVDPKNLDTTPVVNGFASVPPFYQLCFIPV
Chain of Calcium and integrin-binding protein 1 (Homo sapiens) (Q99828 whole entry, looked up): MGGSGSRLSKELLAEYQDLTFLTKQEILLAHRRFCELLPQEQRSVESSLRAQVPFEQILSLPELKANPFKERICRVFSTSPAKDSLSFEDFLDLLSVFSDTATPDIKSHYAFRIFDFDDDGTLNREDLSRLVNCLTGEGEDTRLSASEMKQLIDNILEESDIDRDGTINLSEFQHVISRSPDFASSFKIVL

Regarding `NC(=S)c1ccc[n+]([C@@H]2O[C@@H](COP(=O)([O-])OP(=O)(O)OC[C@H]3O[C@@H](n4cnc5c(N)ncnc54)[C@H](OP(=O)(O)O)[C@@H]3O)C(O)C2O)c1` (stereo partly specified), in [1], the result was inactive. The Potency result (in assay [2]; with Papain (Carica papaya)) was “inactive” in each case.
With `CCCCN(CC)c1nc(C)nc2c1c(C)cn2-c1c(C)cc(C)cc1C`, in assay [1], the result was inactive. Besides, the Potency result (in assay [3]; in [4]; with Papain (Carica papaya)) was “inactive” throughout. Besides, the Potency in assay [5] is 12 µM (active).
Turning to `N=c1ccn2c(n1)O[C@H]1[C@H](O)[C@@H](CO)O[C@H]12`, in [1], the outcome was inactive. For the same compound, the Potency entry in assay [6] is “inactive”.
Regarding `CC(N)C(=O)OC(C)(C)Cc1ccc(Cl)cc1` (stereo unspecified), the result in [1] was inactive. In addition, the Potency entry (in [3]; in assay [6]; in assay [7]; with Papain (Carica papaya)) was “inactive” each time. For the same compound, the Potency in [4] and in [5] was 12.3 µM (active) each time.
On to `O=C(c1ccc(Cl)cc1)N1CCN(c2ccc([N+](=O)[O-])c3ncccc23)CC1`, for which the result in assay [1] was inactive. Moreover, the max response in [8] is 3.83% (inactive). Further, in the assay with Papain (Carica papaya), the Potency entry is “inactive”.
In the case of `CCCN(CC1CC1)c1nc(C)nc(Nc2c(Cl)cc(Cl)cc2Cl)c1Cl`, the outcome in [1] was inactive. Moreover, the Potency result (in assay [2]; in [6]; in the assay with Papain (Carica papaya)) was “inactive” in each case. Moreover, the max response in [8] is 17.8% (inactive).
For the compound `CCNc1nc2c(ncn2[C@H]2C[C@H](O)[C@@H](CO)O2)c(=O)[nH]1`, the result in assay [1] was inactive. Besides, the Potency result (in assay [3]; with Papain (Carica papaya)) was “inactive” each time.
Regarding `CN=c1nc(-c2ccccc2)n(-c2ccccc2)s1`, the result in assay [1] was inactive. For the same compound, in assay [6], the Potency entry was “inactive”.
Take `C[N+]1(C)C2CC(OC(=O)[C@H](CO)c3ccccc3)CC1C1OC12` (stereo partly specified): in assay [1], the outcome was inactive. The Potency entry in assay [2] is “inactive”. In assay [8], the max response is 12% (inactive). Moreover, the Potency with Papain (Carica papaya) was 1.12 µM (active) and inactive.
As to `CCCCCCCC/C=C\CCCCCCCC(=O)NCCO`, the outcome in assay [1] was inactive. Besides, the Potency entry (in [2]; with Papain (Carica papaya)) was “inactive” throughout. Also, in assay [8], the max response is 21.6% (inactive). In addition, the Potency in assay [6] is 12.6 µM (active).
On to `O=C(/C=C/c1ccc(O)cc1)c1ccc(O)cc1O`, for which the result in assay [1] was inactive. Also, the Potency result (in assay [2]; in assay [6]; with Papain (Carica papaya)) was “inactive” each time.
Turning to `O=[N+]([O-])c1ccc(CNc2nc(NCc3cccc(C(F)(F)F)c3)nc3nc[nH]c23)cc1`, the outcome in [1] was inactive. The Potency result (in [3]; in the assay with Papain (Carica papaya)) was “inactive” each time. The Potency in assay [5] is 1.07 µM (active).
`Cn1cc(C2=C(c3ccc(Cl)cc3Cl)C(=O)NC2=O)c2ccccc21`: the result in [1] was inactive. The Potency in [2] was 0.447 µM (active). For the same compound, the Potency result (in assay [6]; in the assay with Papain (Carica papaya)) was “inactive” in each case.
In the case of `CN1CCc2cccc3c2C1Cc1ccc(O)c(O)c1-3` (stereo unspecified), the outcome in assay [1] was inactive. Also, in assay [6], the Potency result was “inactive”.
As for `O=C(/C=C/c1ccc(O)c(O)c1)OCCc1ccccc1`, the result in assay [1] was inactive. Also, the Potency entry (in assay [2]; with Papain (Carica papaya)) was “inactive” each time.
In the case of `CCN(CC)CCCCNc1ncc2cc(-c3c(Cl)cccc3Cl)c(NC(=O)NC(C)(C)C)nc2n1`, in [1], the result was inactive. Further, the Potency entry in assay [3] was “inactive”. Besides, the figures for the Potency (in assay [5]; in the assay with Papain (Carica papaya)) were 19 µM (active) and 28.2 µM (active), respectively.
As to `O=C(Nc1ccccc1)c1cc([N+](=O)[O-])ccc1Cl`, the outcome in [1] was inactive. Moreover, the Potency entry (in assay [2]; in [6]; with Papain (Carica papaya)) was “inactive” in each case. Also, the max response in assay [8] was -26.2% (inactive).
As for `COC(=O)C1=C(C)NC(C)=C(C(=O)OC)C1c1cccc(NC(=O)NCCCN2CCC(c3cccc(OC)c3)CC2)c1`, in [1], the outcome was inactive. The Potency result (in assay [3]; in the assay with Papain (Carica papaya)) was “inactive” in each case. Moreover, the figures for the Potency in [4] and in [5] were 4.25 µM (active) and 1.69 µM (active), respectively.
Regarding `Fc1ccc2[nH]c(CN3CCN(c4ccccn4)CC3)cc2c1`, in assay [1], the outcome was inactive. The Potency result (in assay [3]; with Papain (Carica papaya)) was “inactive” each time. The Potency in [4] is 5.35 µM (active); in assay [5], 6.74 µM (active).
For `CCC1C(=O)OCC1Cc1cncn1C` (stereo unspecified), the outcome in assay [1] and in [9] was inactive. For the same compound, the Potency result (in assay [3]; in assay [6]; in assay [7]; in [4]; in assay [5]; with Papain (Carica papaya)) was “inactive” throughout.
Consider `O=C1/C(=C/c2ccsc2)CC/C1=C\c1cccs1`, for which, in [1], the result was inactive. Also, the Potency entry in [6] is “inactive”.
As for `NCC1OC(O[C@H]2[C@H](O)[C@@H](OC3C(O)C(N)CC(N)C3OC3OC(CO)C(O)C(O)C3N)O[C@@H]2CO)C(N)C(O)C1O` (stereo partly specified), the result in [1] was inactive. Further, the Potency entry in assay [6] was “inactive”.
On to `CO/N=C(\C(=O)N[C@@H]1C(=O)N2C(C(=O)O)=C(COC(C)=O)CS[C@H]12)c1csc(N)n1`, for which, in assay [1], the outcome was inactive. Moreover, the Potency entry (in assay [6]; in assay [4]; in [5]; with Papain (Carica papaya)) was “inactive” each time.
Turning to `O=C(Nc1ccc2c(c1)CCN(Cc1ncn[nH]1)C2)c1ccccc1-c1ccc(C(F)(F)F)cc1`, in [1], the result was inactive. Also, the Potency result (in assay [3]; with Papain (Carica papaya)) was “inactive” in each case. Further, the Potency in assay [4] is 0.12 µM (active); in assay [5], 10.7 µM (active).
In the case of `CN1CC(=O)N/C1=N/C(=O)Nc1cccc(Cl)c1`, the result in [1] was inactive. The Potency result (in [3]; in [6]; in assay [7]; in [5]; in the assay with Papain (Carica papaya)) was “inactive” each time.
As to `CC1CN(S(=O)(=O)c2cccc3cnccc23)CCN1` (stereo unspecified), the result in [1] was inactive. The Potency result (in assay [2]; in the assay with Papain (Carica papaya)) was “inactive” throughout. Further, in assay [8], the max response was 32.3% (inactive).
With `COc1cc(OC)c(/C=C2/C(=O)Nc3ccccc32)c(OC)c1`, the outcome in assay [1] was inactive. Moreover, the Potency entry in assay [6] was “inactive”.
In the case of `COc1ccccc1CNCCCCCCNCCCCCCCCNCCCCCCNCc1ccccc1OC`, the result in assay [1] was inactive. The Potency entry in assay [6] was “inactive”.
Turning to `CS(=O)(=O)c1ccc(-n2nc(C(F)(F)F)cc2-c2ccc(F)cc2)cc1`, the result in [1] was inactive. Also, the Potency result (in assay [3]; in the assay with Papain (Carica papaya)) was “inactive” each time. For the same compound, the values for the Potency in [4] and in assay [5] were 9.52 µM (active) and 3.38 µM (active), respectively.
As to `NS(=O)(=O)c1ccc(-n2nc(C(F)(F)F)cc2-c2ccc(Cl)cc2)cc1`, the result in assay [1] was inactive. Further, the Potency entry (in [3]; with Papain (Carica papaya)) was “inactive” each time. The figures for the Potency in assay [4] and in assay [5] were 7.56 µM (active) and 10.7 µM (active), respectively.
In the case of `Fc1ccc(C(OCCCc2cnc[nH]2)c2ccc(F)cc2)cc1`, the outcome in assay [1] was inactive. Also, the Potency entry in [2] and in [6] was “inactive” each time. Besides, the max response in [8] is -7.37% (inactive).
In the case of `CN1[C@@H](CC(=O)c2ccccc2)CCC[C@H]1C[C@H](O)c1ccccc1`, the result in assay [1] was inactive. Further, the Potency entry (in assay [2]; in the assay with Papain (Carica papaya)) was “inactive” in each case.
Turning to `O=C(Nc1ccc2[nH]ncc2c1)C1CCC1`, the result in [1] was inactive. The Potency result (in assay [3]; with Papain (Carica papaya)) was “inactive” throughout.
